{
  "source": "PubChem BioAssay AID504652",
  "about": "(National Center for Advancing Translational Sciences (NCATS), 2011)",
  "note": "Screen size: about 360,000 compounds; about 11,000 (3.1%) were called active. The sample holds actives, similar compounds and a random draw of the others, so the mix is not that of the screen. Cut-off read from the data, not from the text of the source: active = activity change below about -30%; inactive = the rest. % is set by controls: 0 for no effect and ±100 for the full control effect.",
  "data": [
    {"target": "D(1A) dopamine receptor (Homo sapiens) (UniProt P21728)", "sequence (P21728 whole entry, looked up)": "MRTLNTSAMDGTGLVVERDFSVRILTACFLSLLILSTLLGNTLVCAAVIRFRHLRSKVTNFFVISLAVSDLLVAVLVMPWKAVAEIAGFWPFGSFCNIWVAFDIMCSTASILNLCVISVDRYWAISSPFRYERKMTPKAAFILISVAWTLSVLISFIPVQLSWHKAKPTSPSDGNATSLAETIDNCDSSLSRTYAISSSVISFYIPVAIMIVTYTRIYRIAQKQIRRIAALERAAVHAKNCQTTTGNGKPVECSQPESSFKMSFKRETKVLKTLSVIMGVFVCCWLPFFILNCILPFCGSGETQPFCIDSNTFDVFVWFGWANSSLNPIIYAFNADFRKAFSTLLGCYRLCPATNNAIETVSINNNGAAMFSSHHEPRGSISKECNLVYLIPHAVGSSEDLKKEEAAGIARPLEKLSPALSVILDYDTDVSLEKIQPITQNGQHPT", "assay": "Antagonist of Human D 1 Dopamine Receptor: qHTS", "settings": "HEK293 TREx D1 cells, calcium flux, dopamine EC80; at 10 µM; active compounds read low", "outline": "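HEK293 T-REx cells expressing inducible, force-coupled D1 receptor; no-wash Ca dye, 30–90 min RT. Cmpd → 180 s read at 1 Hz → EC80 DA → 180 s read.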", "values": [
      {"smiles": "COc1cccc(N2CCN(S(=O)(=O)c3ccc4c(c3)CCCN4C(C)=O)CC2)c1", "activity change, negative = inhibition": "-35.4% (active)"},
      {"smiles": "Cc1ccc(S(=O)(=O)Nc2ccc3ncccc3c2)cc1", "activity change, negative = inhibition": "-37.6% (active)"},
      {"smiles": "COc1ccccc1NC(=O)Nc1nc(CC(=O)Nc2ccccc2F)cs1", "activity change, negative = inhibition": "2.24% (inactive)"},
      {"smiles": "COc1ccc(OCC(=O)OCCN(C)C)cc1", "activity change, negative = inhibition": "-9.23% (inactive)"},
      {"smiles": "COc1ccccc1CCNC(=O)c1cccn1-c1nnc(N2CCCCC2)s1", "activity change, negative = inhibition": "13.6% (inactive)"},
      {"smiles": "Cc1cc(Cl)c(S(=O)(=O)N(C)C)cc1OCC(N)=O", "activity change, negative = inhibition": "5.54% (inactive)"},
      {"smiles": "CCCCN1C(=O)C(C)=C(C)C1OCCc1ccc(OC)c(OC)c1", "note": "(centres undefined)", "activity change, negative = inhibition": "2.6% (inactive)"},
      {"smiles": "COc1ccc(-c2nc3ccc(C(=O)NCc4ccc(C)cc4)cc3nc2-c2ccc(OC)cc2)cc1", "activity change, negative = inhibition": "-1.2% (inactive)"},
      {"smiles": "Cc1ccc(NC(=O)C(Cc2ccccc2)NS(=O)(=O)c2ccc3c(c2)oc(=O)n3C)cc1C", "note": "(centres undefined)", "activity change, negative = inhibition": "-42.8% (active)"},
      {"smiles": "COc1ccccc1NC(=O)c1oc2ccccc2c1NC(=O)COc1ccccc1OC", "activity change, negative = inhibition": "-10.7% (inactive)"},
      {"smiles": "Cc1ccc(NC(=O)c2cc(S(=O)(=O)NCCC3=CCCCC3)ccc2F)cc1C", "activity change, negative = inhibition": "-29.8% (inactive)"},
      {"smiles": "CCCOc1ccc(/C(O)=C2/C(=O)C(=O)N(CCN(C)C)C2c2ccc(OC)c(OC)c2)cc1", "note": "(centres undefined)", "activity change, negative = inhibition": "-33.3% (active)"},
      {"smiles": "N#Cc1cccc(NC(=O)CN2CCCCCC2)c1", "activity change, negative = inhibition": "-7.3% (inactive)"},
      {"smiles": "CCCCc1ccc(NC(=O)NCc2cccnc2)cc1", "activity change, negative = inhibition": "19% (inactive)"},
      {"smiles": "COc1ccccc1CNS(=O)(=O)c1cc2c3c(c1)CCC(=O)N3CCC2", "activity change, negative = inhibition": "-53% (active)"},
      {"smiles": "O=C(CSc1nc2[nH]ncc2c(=O)[nH]1)Nc1ccc(F)cc1", "activity change, negative = inhibition": "-21.9% (inactive)"},
      {"smiles": "O=C(CCSCc1ccccc1F)N1CCN(c2ccc(Cl)cc2)CC1", "activity change, negative = inhibition": "-33.3% (active)"},
      {"smiles": "CN(C)c1ccc(-n2cccc2/C=N/n2cnnc2)cc1", "activity change, negative = inhibition": "10% (inactive)"},
      {"smiles": "CCn1cc(CN2CCC(C(=O)Nc3cccc(-c4cccc(Cl)c4)c3)CC2)c(C)n1", "activity change, negative = inhibition": "-1.32% (inactive)"},
      {"smiles": "Cc1ccc(S(=O)(=O)N(Cc2nc(-c3ccc(Cl)cc3)no2)C2CCCCC2)cc1", "activity change, negative = inhibition": "-2.35% (inactive)"},
      {"smiles": "COc1ccc(OCCNC(=O)c2cc(C3CC3)nc3c2cnn3C(C)C)cc1", "activity change, negative = inhibition": "-8.1% (inactive)"},
      {"smiles": "Cn1nnnc1SCC(=O)Nc1ccccc1C(=O)NC1CC1", "activity change, negative = inhibition": "-31.5% (active)"},
      {"smiles": "CCN1CCN(Cc2c(O)ccc3c(=O)c(-c4ccc(OC)c(OC)c4)c(C(F)(F)F)oc23)CC1", "activity change, negative = inhibition": "10.8% (inactive)"},
      {"smiles": "COc1ccc(S(=O)(=O)N2CCCCC2)cc1Br", "activity change, negative = inhibition": "-47.9% (active)"},
      {"smiles": "COc1ccc(-n2nnc(-c3nsc(NC(=O)c4ccc(C)c(C)c4)n3)c2C)cc1Cl", "activity change, negative = inhibition": "2.45% (inactive)"},
      {"smiles": "COc1ccc(-c2cnc(SCCNC(=O)c3ccc4c(c3)OCO4)[nH]2)cc1", "activity change, negative = inhibition": "1.65% (inactive)"},
      {"smiles": "CCn1cc(C(=O)NCC2COc3ccccc3O2)c2cc(OC)c(OC)cc2c1=O", "note": "(centres undefined)", "activity change, negative = inhibition": "13.1% (inactive)"},
      {"smiles": "O=C(CN1C(=O)COc2ccccc21)Nc1ccc(F)cc1", "activity change, negative = inhibition": "4.15% (inactive)"},
      {"smiles": "Cc1ccc(C)c(N2CCN(C(=O)Cn3nc(C)c4sc5ccccc5c4c3=O)CC2)c1", "activity change, negative = inhibition": "5.73% (inactive)"},
      {"smiles": "CC[C@@]12C(=O)N(c3ccccc3)C(=O)N1[C@H](c1ccc(Br)cc1)[C@@H]1C(=O)N(C(C)(C)C)C(=O)[C@@H]12", "activity change, negative = inhibition": "-1.44% (inactive)"},
      {"smiles": "CCCNC(=O)C1CCN(c2nc3ccc(C)cc3[nH]2)CC1", "activity change, negative = inhibition": "2.03% (inactive)"},
      {"smiles": "CC1CCCCN1CC(=O)N1CCCc2c1c(=O)oc1ccc(OCc3ccccc3)cc21", "note": "(centres undefined)", "activity change, negative = inhibition": "4.23% (inactive)"},
      {"smiles": "O=C(NCCCN1CCOCC1)c1ccc2c(c1)N(Cc1cccc(F)c1)C(=O)c1ccccc1S2", "activity change, negative = inhibition": "-42.1% (active)"},
      {"smiles": "COC(=O)c1cccc(Cn2nnc3sc4c(c3c2=O)CCC(C(C)(C)C)C4)c1", "note": "(centres undefined)", "activity change, negative = inhibition": "7.77% (inactive)"},
      {"smiles": "COc1ccc(C(=O)NCCNc2ccc([N+](=O)[O-])cn2)cc1", "activity change, negative = inhibition": "-8.65% (inactive)"},
      {"smiles": "O=C(NCCCN1CCCC1=O)c1cccc(S(=O)(=O)NCc2ccccc2)c1", "activity change, negative = inhibition": "-24.9% (inactive)"},
      {"smiles": "COc1ccc(C(=O)c2c(C)oc3cc([N+](=O)[O-])c(O)c([N+](=O)[O-])c23)cc1", "activity change, negative = inhibition": "12.5% (inactive)"},
      {"smiles": "COc1ccc(-n2c(=O)c3c(c4cc(OC)ccc4n3C)n(Cc3cccc(C)c3)c2=O)cc1", "activity change, negative = inhibition": "4.47% (inactive)"},
      {"smiles": "COc1ccc(NC(=O)CN2CCCN(Cc3ccccc3)S2(=O)=O)cc1", "activity change, negative = inhibition": "-2.48% (inactive)"},
      {"smiles": "CCOC(=O)c1c(NC(=O)/C=C/c2ccc(OC)cc2)sc2c1CCC(C)C2", "note": "(centres undefined)", "activity change, negative = inhibition": "-4.93% (inactive)"},
      {"smiles": "Cc1ccc(NC(=O)Nc2ccc3oc(C)nc3c2)cc1", "activity change, negative = inhibition": "-1.61% (inactive)"},
      {"smiles": "N/C(=N\\OC(=O)CCc1ccccc1)c1ccc(Cl)cc1", "activity change, negative = inhibition": "-6.68% (inactive)"},
      {"smiles": "CN1CCN(CC(O)COCc2ccc3c(c2)OCO3)CC1", "note": "(centres undefined)", "activity change, negative = inhibition": "-5.88% (inactive)"},
      {"smiles": "COc1ccc(S(=O)(=O)n2nc(C)c(S(=O)(=O)N3CCCCCC3)c2C)cc1", "activity change, negative = inhibition": "5.83% (inactive)"}
    ]}
  ]
}
